Assay results: the supplement of paper PMC13380429
Counter-ions that a name gives are not always drawn.

Tested on: Vero E6 infected with SARS-CoV-2
Assay: inhibition of SARS-CoV-2 cytopathic effect; higher = more antiviral protection, active = above 15
Details: 48 h

Measured: inhibition of SARS-CoV-2 cytopathic effect

CCCCCCCCCC(=O)OCCN1CCN(CCCN2c3ccccc3Sc3ccc(C(F)(F)F)cc32)CC1 [fluphenazine-decanoate]
inactive: 1 nM -6.37% | 8.33 nM -5.38% | 100 nM -8.72% | 833.33 nM -10.3% | 10000 nM -9.75%

CC(=O)SC[C@@H](C)C(=O)N1CCC[C@H]1C(=O)N[C@@H](Cc1ccccc1)C(=O)O [alacepril]
inactive: 1 nM -1.69% | 8.33 nM 0.59% | 100 nM 0.98% | 833.33 nM -1.33% | 10000 nM -0.44%

CC1=C(C(=O)O)N2C(=O)[C@@H](NC(=O)[C@H](N)c3ccc(O)cc3)[C@H]2SC1 [cefadroxil]
inactive: 1 nM 1.06% | 8.33 nM 1.53% | 100 nM 1.01% | 833.33 nM -2.49% | 10000 nM -1.18%

COc1cc(Br)c(S(=O)(=O)Nc2ccc(C(F)(F)F)c(O[C@@H]3CCN(C)C3)c2)cc1OC
inactive: 1 nM 1.05% | 8.33 nM 2.6% | 100 nM -1.36% | 833.33 nM -0.46% | 10000 nM -2.24%

O=C(O)P(=O)(O)O [foscarnet]
inactive: 1 nM 3.44% | 8.33 nM 3.89% | 100 nM 2.56% | 833.33 nM 0.33% | 10000 nM 0.71%

CNCCc1cnc[nH]1 [N-alpha-methylhistamine-dihydrochloride]
inactive: 1 nM 0.16% | 8.33 nM 2.71% | 100 nM 2.12% | 833.33 nM -0.59% | 10000 nM 1.37%

C[C@@H](CN)CC(=O)O [3-methyl-GABA]
inactive: 1 nM 0.49% | 8.33 nM 0.52% | 100 nM 1.28% | 833.33 nM 1.08% | 10000 nM -0.34%
